Inconclusive results are not listed. Active and inactive are the calls of the source. Calls come from the whole dose curve; as a rule, active = well fitted activation curve with a large enough effect in the repeat runs; inconclusive = weak or mixed curves; inactive = flat fitted curve, though single readings scatter.
Test: Caspase-3/7 induction in HepG2 cells by small molecules, qHTS assay (AID 1346978); note: nearly all actives have a fitted effect of over 15% in size
Conditions: HepG2 caspase-3/7 activation, Caspase-Glo luminescence, 17 h; series mostly up to 92.4 µM
From the text: National Center for Advancing Translational Sciences [NCATS] NIH Chemical Genomics Center [NCGC] U.S. Environmental Protection Agency [EPA] National Institutes of Environmental Health Sciences [NIEHS] National Toxicology Program [NTP] Assay overview: Apoptosis is a process of programmed cell death and plays a central role in the development of multicellular organisms. It is a highly regulated process and induces cell death by activating caspases, which are the members of cysteine aspartic acid-specific protease (caspase) family. Caspases involved in apoptosis are classified by their mechanism of action as initiator caspases (caspase-2, -8, -9 and -10) and executioner caspases (caspase-3, -6, and -7). Inhibition of apoptosis results in number of cancers, autoimmune diseases, inflammatory diseases and viral infection. To identify small molecule compounds that induce apoptosis, a homogeneous, luminescent Caspase-Glo 3/7 assay was used. Wild type HepG2 cells were used to screen Tox21 libraries for identifying caspase-3/7 activity inducers.
Assay Protocol Summary: HepG2 cells were dispensed at 2,000 per well in 5uL of culture medium into white solid bottom 1536-well plates (Corning Life Sciences, Corning, NY) using a Multidrop Combi (Thermo Scientific, Waltham, MA) dispenser. The assay plates were incubated at 37 C and 5% CO2 for 5hr, and then 23nL of compounds dissolved in DMSO and positive control were transferred using a Pintool station (Wako, San Diego, CA). The assay plates were incubated at 37C and 5% CO2 for 17hr. For caspase-3/7 activity read, 4uL of Caspase-Glo 3/7 reagent (Promega Corporation, Madison, WI) was added to each well of the assay plates using Flying Reagent Dispenser (FRD, Aurora Discovery, San Diego, CA) and incubated the assay plates at room temperature for 30min. The luminescence signal was quantified using a ViewLux plate reader (Perkin Elmer, Shelton, CT).
% is set by controls: 0 for no effect and ±100 for the full control effect.

Compound	outcome	caspase activation
C[C@H](CCC(=O)NCC(=O)O)[C@H]1CC[C@H]2[C@@H]3[C@H](O)C[C@@H]4C[C@H](O)CC[C@]4(C)[C@H]3C[C@H](O)[C@]12C	inactive	–
Nc1nc(=O)n([C@@H]2O[C@H](CO)[C@@H](O)[C@@H]2F)cc1I	inactive	–
Cc1nc2n(c(=O)c1CCN1CCC(C(=O)c3ccc(F)cc3)CC1)CCS2	inactive	–
CCC(=O)c1ccc(O)cc1	inactive	–
NS(=O)(=O)c1cc2c(cc1Cl)NC(C(Cl)Cl)NS2(=O)=O (stereo not given)	inactive	–
CN(C)CCCNCCC#N	inactive	–
Cc1ccccc1N1CCN(CCc2nnc3n2CCCC3)CC1	inactive	–
O=C(Nc1cccc(C2=NCCN2)c1)Nc1cccc(C2=NCCN2)c1	–	-0.792% [at 19 µM] (inactive)
COCCOCCOCCOC	inactive	–
CN[C@@H]1[C@H](O)[C@H](NC)[C@H]2O[C@@]3(O)C(=O)C[C@@H](C)O[C@H]3O[C@@H]2[C@H]1O	inactive	–
C=C(C)C(=O)OC	inactive	–
O=C(O)CCNC(=O)c1ccccc1	inactive	–
CN=C(NC#N)NCCSCc1csc(N=C(N)N)n1	inactive	–
CCCCC(=O)N(C)C	inactive	–
Cc1cccc(NC(=S)N(C)C)c1	inactive	–
CCCCCCCCCCCCC1CO1 (stereo not given)	inactive	–
CCCCCC1Nc2cc(C(F)(F)F)c(S(N)(=O)=O)cc2S(=O)(=O)N1 (stereo not given)	inactive	–
CCN(CC)C(=O)C1CN2CCc3cc(OC)c(OC)cc3C2CC1OC(C)=O (stereo not given)	inactive	–
CCCCC(CC)COC(=O)c1ccccc1 (stereo not given)	inactive	–
CCCCCCCCCCCCCC(=O)OC	inactive	–

Compound	outcome	caspase activation
CC(C)CCCCCCOC(=O)C1CCCCC1C(=O)OCCCCCCC(C)C (stereo not given)	inactive	–
C=CCOc1c(Br)cc(Br)cc1Br	inactive	–
O=C(O)c1c(Cl)ccc(Cl)c1Cl	inactive	–
OC(CCN1CCCCC1)(c1ccccc1)c1ccccc1	inactive	–
N#CCCOCCOCCC#N	inactive	–
CNC(=O)C(c1ccccc1)c1ccccc1	inactive	–
CCOC(=O)CCc1ccccc1	inactive	–
Cc1cccc(C(=O)O)c1[N+](=O)[O-]	inactive	–
NS(=O)(=O)c1ccc(Cl)c(S(N)(=O)=O)c1	inactive	–
CN(C)CCOCCN(C)CCO	inactive	–
CCCC(C)CC (stereo not given)	inactive	–
C[C@H](CCC(=O)O)[C@H]1CC[C@H]2[C@@H]3[C@H](O)C[C@@H]4C[C@H](O)CC[C@]4(C)[C@H]3C[C@H](O)[C@]12C	inactive	–
Nc1ccc(/C=C/c2ccc(N)cc2S(=O)(=O)O)c(S(=O)(=O)O)c1	–	0.454% [at 0.349 µM] (inactive)
CCCCCCCCCCCCC	inactive	–
CC(=O)Nc1ccc(C)cc1	inactive	–
COC(OC)C(C)c1ccccc1 (stereo not given)	inactive	–
COc1cccc2sc(N)nc12	inactive	–
CCOc1ccc(NC(=O)OC(C)C)cc1OCC	inactive	–
CC(C)COC(=O)COc1ccc(Cl)cc1Cl	inactive	–
CCC1Nc2cc(Cl)c(S(N)(=O)=O)cc2S(=O)(=O)N1 (stereo not given)	inactive	–
